# Screening results deposited in PubChem by National Center for Advancing Translational Sciences (NCATS).
# Rows were chosen to be rich in hits. Some 8.8% of all compounds tested hit in one or more screens of this group.
# HTT cytoprotect: protects HTT-Q103 PC12 cells, measured by ATP | PC12 HTT-Q103 induced, cytoprotection, ATP luminescence, 40 h | Potency, µM (highest dose often 56.4 µM), for the others: cytoprotection (ATP increase), hits mostly activators | 230,000 compounds, 0.14% hits; further: % of control where 0% means no effect; nearly all actives have a fitted effect of over 45% in size
#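 ATP quantification (ATPlite) reports survival of PC12 cells in which tebufenozide, 100 nM final, switches on Htt exon 1 with 103 glutamines linked to GFP; compounds are titrated.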
# Lamin A splicing: LMNA splicing modulation; Potency, µM (doses to about 46.1 µM), without a hit: at the highest dose ratio change, negative = inhibition, most hits filed as inhibitors; AID 1487; HeLa LMNA splicing GFP/RFP minigene ratio, 48 h; 200,000 compounds, 0.01% hits; active means well fitted inhibition curve with a large enough effect in the signal ratio, with a control signal flat, not every such curve was filed as active; inconclusive means small, poorly fitted or top-dose-only effect, or effect the other way, or a change in a side signal; the % refers to the signal ratio; further: on the % scale 0 is the no-effect control and ±100 the full control effect
#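 S3 HeLa cells stably expressing lamin A-EGFP splicing minigene plus DsRed2, 600 cells/well, 48 h compound exposure at 37C. Laser-scanning cytometry; analysed as GFP (500-530 nm)/RFP (575-640 nm) total intensity ratio; 0.5% DMSO vehicle.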
# ALDH1A1 inh: inhibitors of human aldehyde dehydrogenase 1A1 | P00352 | Purified ALDH1A1, NADH fluorescence, propionaldehyde substrate | Potency, µM (series often up to 75.3 µM), for inactives: top-dose activity, negative = inhibition, actives largely listed as inhibitors | 220,000 compounds, 7.3% hits | AID 1030; active means well fitted inhibition curve with a large enough effect, not every such curve was filed as active; inconclusive means small, poorly fitted or top-dose-only effect, or another doubt; inactive means no such curve, though single readings can be large or run the other way;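 further: plate controls were no enzyme wells and a reference inhibitor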
# Target sequence (P00352 whole entry, looked up): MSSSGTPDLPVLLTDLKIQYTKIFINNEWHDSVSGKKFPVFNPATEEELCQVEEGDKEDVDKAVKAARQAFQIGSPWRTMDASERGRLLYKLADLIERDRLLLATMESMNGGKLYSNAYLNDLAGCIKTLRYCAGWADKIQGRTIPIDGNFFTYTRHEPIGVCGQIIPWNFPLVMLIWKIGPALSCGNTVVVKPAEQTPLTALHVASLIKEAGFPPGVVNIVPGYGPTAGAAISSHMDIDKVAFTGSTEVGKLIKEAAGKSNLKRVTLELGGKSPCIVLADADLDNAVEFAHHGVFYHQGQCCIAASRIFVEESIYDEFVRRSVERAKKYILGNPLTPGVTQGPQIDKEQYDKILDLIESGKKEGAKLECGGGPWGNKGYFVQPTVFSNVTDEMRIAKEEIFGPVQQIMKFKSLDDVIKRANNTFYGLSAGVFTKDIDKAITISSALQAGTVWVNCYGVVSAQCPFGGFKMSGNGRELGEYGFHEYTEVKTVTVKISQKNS
# HPGD inh: inhibitors of human 15-hydroxyprostaglandin dehydrogenase (HPGD) | Potency, µM, for the others: at the highest dose activity change, negative = inhibition, hits mostly inhibitors | purified HPGD, NADH fluorescence kinetic, PGE2 substrate | P15428 | 150,000 compounds, 4.3% hits; active means well fitted inhibition curve with a large enough effect, not every such curve was filed as active; inconclusive means small, poorly fitted or top-dose-only effect, or another doubt; inactive means no such curve, though single readings can be large or run the other way; further: on the % scale 0 is the no-effect control and ±100 the full control effect
# Target sequence (P15428 whole entry, looked up): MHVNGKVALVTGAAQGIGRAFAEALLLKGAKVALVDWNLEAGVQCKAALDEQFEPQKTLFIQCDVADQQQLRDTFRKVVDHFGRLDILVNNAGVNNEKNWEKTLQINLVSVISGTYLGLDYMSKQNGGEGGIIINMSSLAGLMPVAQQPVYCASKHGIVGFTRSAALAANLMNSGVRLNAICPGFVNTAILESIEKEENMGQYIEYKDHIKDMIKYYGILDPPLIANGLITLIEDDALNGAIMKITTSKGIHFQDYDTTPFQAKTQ
#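 20 nM HPGD preincubated 15 min at room temperature with compound in 50 mM Tris-HCl pH 8, 0.01% Tween 20. Started with 1 mM NAD+ and 30 uM prostaglandin E2; NADH fluorescence (360/450 nm) read 5 times over 30-s intervals, last minus first.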
# HttQ103 aggreg: reduces HttQ103-GFP aggregates in PC12 cells. AID 1688. Potency, µM (series often up to 46.1 µM), without a hit: at the top dose activity change, negative = inhibition, actives largely listed as inhibitors. 220,000 compounds, 1.1% hits. PC12 HttQ103-GFP aggregates, Acumen cytometry, 40 h; further: on the % scale 0 is the no-effect control and ±100 the full control effect; nearly all actives have a fitted effect of over 60% in size
#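 Quantitative HTS on tebufenozide-induced (100 nM) PC12 cells stably expressing polyQ103 Huntingtin exon 1–GFP. Reduction of bright GFP aggregates, detected by laser scanning cytometry after lysis, identified actives across the titration.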
# Starred values were filed as active, the others as inactive; ? = inconclusive; . = no result given; ! = not active in a repeat; [ ] = remark or other dose. Unless noted, the call rests on the fitted dose curve; in most records, active means well fitted curve in the direction sought with a large enough effect; inconclusive means small, poorly fitted or top-dose-only effect, or another doubt; inactive means no such curve, though single readings can be large; an effect the other way counts as inactive or inconclusive. Potency means the concentration at half of the fitted maximal effect.
SMILES,HTT cytoprotect,Lamin A splicing,ALDH1A1 inh,HPGD inh,HttQ103 aggreg
CCOc1ccc(C(=O)N2CCCC2)cc1OC,-12%[0.074 µM],3%,-20%,28µM*,10%
N/C(=N\OC(=O)c1cccs1)c1ccccc1,10%[10 µM],-13%,3%,32µM*,-4%
O=C(CSc1nc2scc(-c3ccccc3)c2c(=O)[nH]1)N1CCCCC1,.,.,1.8µM*,.,-4%
COc1ccc(C2=NN(C(C#N)c3ccc(OC)c(OC)c3)C(c3ccccc3)C2)cc1 (stereo not given),-29%,-8%,18µM*,-29%,-14%
CN1CCC[C@@H]1Cc1c[nH]c2ccc(CCS(=O)(=O)c3ccccc3)cc12,32%,.,.,.,33%
Cc1ccc(S(=O)(=O)Nc2cccc(-c3ccc(N4CCC(C)CC4)nn3)c2)s1,.,-5%[46 µM],.,.,.
O=c1c(-c2ccc(F)cc2)nc2cncnc2n1Cc1ccc(F)cc1,-33%,7%,-15%,.,.
Cc1ccc(-c2c[n+]3c(n2-c2ccccc2)CCC3)cc1,-22%[10 µM],.,.,.,-3%[9.22 µM]
CNC(=S)Nc1sc2c(c1C(=O)OC)CCC2,-25%,.,?,.,-18%
Nc1c(C(=O)NC2CC2)sc2nc3c(c(-c4ccco4)c12)CC/C3=C/c1ccco1,10%[10 µM],2%,16µM*,16µM*,22%
O=C(/C=C/c1cccc([N+](=O)[O-])c1)NCC1CCCO1 (stereo not given),13%[10 µM],-5%,14µM*,6.3µM*,5%
COc1ccccc1CNC(=O)c1ccc2c(=O)n(CCCN3CCCC3=O)c(=S)[nH]c2c1,-38%,?,2µM*,.,-29%
Cc1cc(C(=O)CCl)c(C)n1-c1ccon1,-8%,.,0.63µM*,.,-27%
O=C(Cn1cnc2ccccc2c1=O)NCCC(=O)Nc1ccc2c(c1)OCO2,-31%,6%[9.22 µM],13%,.,9%
O=C(/C=C/c1cccc([N+](=O)[O-])c1)NCCSCc1ccccc1Cl,-17%[10 µM],?,13µM*,-22%,28%
COc1ccc(-c2cnn3c(N)c(S(=O)(=O)c4ccccc4)cnc23)cc1,13%[10 µM],-10%,8%,20µM*,-11%
CN(C)c1ccc(C(CNS(=O)(=O)c2ccc(Cl)cc2)N2CCOCC2)cc1 (stereo not given),.,-3%[46 µM],.,.,.
O=C(CSc1nccn1Cc1ccc2c(c1)OCO2)Nc1ccccc1F,.,-7%[46 µM],.,.,.
COc1ccc(NC(=O)COC(=O)Cc2ccccc2[N+](=O)[O-])cc1OC,1%,.,14µM*,.,-3%
CC(=O)Nc1ccc(S(=O)(=O)NCCCN2CCN(Cc3ccccc3)CC2)cc1Cl,19%[10 µM],.,.,.,5%[9.22 µM]
CC(=O)OCC1=C(C(=O)O)N2C(=O)[C@@H](NC(=O)Cc3cccs3)[C@H]2SC1,?,9%,-4%,-16%,-7%
CC(=O)N1CCN(c2ccc(Nc3nc(C)nc4c3oc3ccccc34)cc2)CC1,-17%,?,?,-16%,-4%
O=S(=O)(c1ccccc1F)N(Cc1ccco1)Cc1nnc(-c2ccccc2Br)o1,-4%[10 µM],?,14µM*,25µM*,-25%
NC(=O)Nc1ccc(Nc2ccccc2)cc1,9%[10 µM],.,.,.,-7%[9.22 µM]
O=C(CCl)Nc1cccc(S(=O)(=O)N2CCCCCC2)c1,31%[10 µM],?,0.71µM*,.,10µM*
SMILES,HTT cytoprotect,Lamin A splicing,ALDH1A1 inh,HPGD inh,HttQ103 aggreg
CC1CCCC(C)N1/N=C/c1cc(Br)c(O)c(Br)c1 (stereo not given),-15%[10 µM],10%,?,-13%,8%
Cc1ccccc1C1CC(=O)Oc2ccc(C(C)(C)C)cc21 (stereo not given),-35%,.,?,-4%,.
Cc1ccc(-n2nnnc2Sc2ccc(S(=O)(=O)NCCN(C)C)cc2[N+](=O)[O-])cc1,-52%[10 µM],?,?,-22%,22µM*
CC1=CC(=O)c2ccccc2C1=O,-368%,?,14µM*!,?,-97%
COc1cc2c(C(=O)NCc3ccc4c(c3)OCO4)cn(CC(C)C)c(=O)c2cc1OC,-7%[10 µM],-14%,0.14µM*,-3%,-7%
COc1cc2c(cc1OC)C(c1ccc(Cl)cc1)=NCC2,14%[10 µM],.,.,.,-9%[9.22 µM]
C(#Cc1ccccc1)C[N+]1(CC#Cc2ccccc2)CCCC1,5%[10 µM],?,7%,-4%,?
Cc1ccc(Nc2c(-c3ccc(C)o3)nc3cnccn23)cc1,-26%,-18%,?,?,5%
O=C(O)CS(=O)CC(=O)Nc1cccc(C(F)(F)F)c1 (stereo not given),1%,.,1.8µM*,.,15%
OC[C@H]1O[C@H](n2cnc3c(NC4CCCC4)nc(Cl)nc32)[C@@H](O)[C@@H]1O,-16%,.,-2%,-20%,.
CC(C)OC(=O)CN1C(=O)C(C)(C)Oc2ccc(C(=O)NC3CC3)cc21,1%[10 µM],3%,11µM*,-13%,5%
CCOC(=O)N1CCN(S(=O)(=O)c2ccc(OCC)c(C)c2)CC1,24%[10 µM],?,16µM*,-9%,?
Cc1ccc(CN2CCN(/N=C/c3ccc(C)s3)CC2)cc1,15%[10 µM],-6%,-1%,-11%,-1%
COc1ccc(C2=C(c3ccc([N+](=O)[O-])cc3)C(=O)OC2)cc1,-28%,.,4%,.,3%
O=C(c1cnccn1)N1CCC2(CCCN(Cc3nccs3)C2)CC1,22%,.,16%,-1%,.
CN(C)S(=O)(=O)c1ccc(/C(O)=C2/C(=O)C(=O)N(Cc3cccnc3)C2c2cccs2)cc1 (stereo not given),.,.,?,.,-97%[9.22 µM]
CCCCn1c(=O)n(CC(O)c2ccccc2)c(=O)c2c1ncn2C1CCCC1 (stereo not given),-15%[10 µM],0%,10µM*,0%,-12%
Clc1ccc(CSCCc2ccncc2)cc1Cl,3%[10 µM],.,18%[13.5 µM],-9%,.
Cc1cccc(OCC(=O)Nc2cccc(C(=O)OCc3cc(=O)n4nc(C(C)C)sc4n3)c2)c1,.,-13%[46 µM],.,.,.
COc1ccccc1-c1ccc2ncnc(N3CCOCC3)c2c1,-322%,?,?,.,.
O=C(Nc1ccc2c(c1)OCO2)c1cccc(S(=O)(=O)N2CCCC2)c1,-6%[10 µM],-12%,?,-1%,-20%
COc1ccc(C(=O)/C=C(\N)C(F)(F)F)c(O)c1,14%,8%,8.9µM*,-14%,5%
COc1ccc(-n2c(SC3CCOC3=O)nc3ccccc32)cc1 (stereo not given),-8%,-7%,6%,0%,6%
COc1ccccc1C(=O)O/N=C(/C)c1ccc(N2C(=O)C3CCCCC3C2=O)cc1 (stereo not given),0%,6%,13µM*,25µM*,11%
CCN1/C(=C\C(C)=O)Sc2ccc(OC)cc21,-12%,26%,3%,-4%,-2%
